This note sets out measurements from PubChem BioAssay (NCATS).

Test [1] can be described thus: Cell Viability - LYMP2-002 (AID 977).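 Note: series mostly up to about 92 µM; plate controls were DMSO only for no effect and 92 µM tetraoctylammonium bromide for full effect.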 In outline:
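Luminescent ATP readout (CellTiter-Glo, 30 min room temperature) after 24 h compound exposure at 37 C of a human lymphoblastoid line, 2500 cells/well. AC50 values derived by standard Hill fitting of qHTS concentration-response data.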

Test [2] can be described thus: Cell Viability - LYMP2-006 (AID 978). Note: series mostly up to about 92 µM; % is set by controls: 0 for no effect and ±100 for the full control effect; nearly all actives have a fitted effect of over 60% in size. In outline: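 Concentration-dependent loss of intracellular ATP in a human lymphoblastoid line after 24 hr treatment at 37 C was measured by CellTiter-Glo luminescence, with AC50 values obtained from standard Hill-equation modelling.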
The nature of test [3]: Cell Viability - LYMP2-007 (AID 979).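 Note: cells exposed to compound for 24 h before reading; 0% = DMSO only and the negative end = 92 µM tetraoctylammonium bromide; nearly all actives have a fitted effect of over 60% in size.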 In outline: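 Human lymphoblastoid LYMP2-007 cells (2500/well) preincubated 5 h at 37 C, then treated 24 h at 37 C in complete medium. Viability by CellTiter-Glo ATP luminescence after 30 min at room temperature; AC50 from Hill fits.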
Test [4] can be described thus: Cell Viability - LYMP2-008 (AID 980). Note: % is set by controls: 0 for no effect and ±100 for the full control effect; nearly all actives have a fitted effect of over 60% in size. In outline:
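LYMP2-008 lymphoblastoid cells (2500/well) plated 5 h, then treated 24 h at 37 C in complete medium. Viability read as intracellular ATP by CellTiter-Glo luminescence after 30 min at room temperature; AC50 from Hill fits.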

Test [5] in a line: Cell Viability - LYMP2-010 (AID 981). Note: % is set by controls: 0 for no effect and ±100 for the full control effect; nearly all actives have a fitted effect of over 55% in size. In a few lines: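 Human lymphoblastoid LYMP2-010 cells (2500/well) treated 24 h at 37 C in complete medium; viability read as intracellular ATP by CellTiter-Glo luminescence. AC50 from Hill fits of concentration-response data; tetraoctylammonium bromide positive control.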
The nature of test [6]: Cell Viability - LYMP2-012 (AID 982).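 Note: cellular ATP by luciferase luminescence where a drop means cytotoxicity; cells exposed to compound for one day before reading; 0% = DMSO only and full loss = 92 µM tetraoctylammonium bromide; nearly all actives have a fitted effect of over 55% in size.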
Test [7] in a line: Cell Viability - LYMP2-014 (AID 983).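 Note: series mostly up to about 92 µM; plate controls were DMSO only for no effect and 92 µM tetraoctylammonium bromide for full effect; nearly all actives have a fitted effect of over 50% in size.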 In a few lines:
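LYMP2-014 human lymphoblastoid cells, 2500/well, treated 24 h at 37 C in complete medium; viability by CellTiter-Glo ATP luminescence after 30 min at room temperature. AC50 from Hill fits of qHTS concentration-response; tetraoctylammonium bromide positive control.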

Test [8] is described as follows: Cell Viability - LYMP2-016 (AID 984). Note: % is set by controls: 0 for no effect and ±100 for the full control effect; nearly all actives have a fitted effect of over 55% in size. In a few lines:
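Acute toxicity in a Coriell human lymphoblastoid line is scored as loss of intracellular ATP over 24 h of treatment in complete medium. CellTiter-Glo signal is fitted across concentrations with the Hill equation to give AC50.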

Test [9] in a line: Cell Viability - LYMP2-018 (AID 985).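 Note: compound exposure lasted 24 hr at 37 °C; plate controls were DMSO only for no effect and tetraoctylammonium bromide at 92 µM for full effect; nearly all actives have a fitted effect of over 50% in size.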 In a few lines:
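Human lymphoblastoid LYMP2-018 cells, 2500/well, settled 5 hr at 37 C then exposed to compound 24 hr at 37 C; intracellular ATP measured by CellTiter-Glo luminescence. AC50 from Hill-equation concentration-response fits.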

Test [10] is described as follows: Cell Viability - LYMP2-020 (AID 986).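 Note: series mostly up to about 92 µM; plate controls were DMSO only for no effect and tetraoctylammonium bromide at 92 µM for full effect; nearly all actives have a fitted effect of over 55% in size.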 In a few lines:
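Human lymphoblastoid LYMP2-020 cells (2500/well) preincubated 5 h at 37 C, then treated 24 h at 37 C. Viability measured as intracellular ATP by CellTiter-Glo luminescence after 30 min at room temperature; AC50 from Hill fits.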

A short description of test [11]: Cell Viability - LYMP2-022 (AID 987). In a few lines:
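LYMP2-022 lymphoblastoid cells (2500/well, complete medium) were treated with compounds for 24 hours at 37 C; intracellular ATP was then read by CellTiter-Glo luminescence after 30 min at room temperature. AC50 values were derived from Hill-equation fits.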

Test [12] can be described thus: Cell Viability - LYMP2-024 (AID 988).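 Note: plate controls were DMSO only for no effect and 92 µM tetraoctylammonium bromide for full effect; nearly all actives have a fitted effect of over 60% in size.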 In outline: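 Human lymphoblastoid LYMP2-024 cells (2500/well) rested 5 hr, then treated with compound for 24 hr at 37 C in complete medium. Viability was measured as intracellular ATP by CellTiter-Glo luminescence. AC50 values came from Hill-equation fits.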
Test [13] can be described thus: Cell Viability - LYMP2-026 (AID 989). Note: % is set by controls: 0 for no effect and ±100 for the full control effect; nearly all actives have a fitted effect of over 50% in size. In outline:
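Human lymphoblastoid LYMP2-026 cells, 2500/well, exposed to compound 24 h at 37 C in complete medium. Viability as intracellular ATP by CellTiter-Glo luminescence; AC50 from Hill fits of qHTS concentration-response.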

A short description of test [14]: Cell Viability - LYMP1-002 - Assay at 24 hr (AID 993). Note: % is set by controls: 0 for no effect and ±100 for the full control effect. In outline:
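Human lymphoblastoid LYMP1-002 cells (2500/well) treated 24 h at 37 °C; viability as intracellular ATP by CellTiter-Glo luminescence. Tetraoctylammonium bromide as positive control; AC50 from Hill-equation fits of qHTS concentration-response.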

Test [15] can be described thus: Cell Viability - LYMP1-002 - Assay at 40 hr (AID 994). In a few lines:
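LYMP1-002 human lymphoblastoid cells (2500/well, complete medium) were treated with compounds for 40 hr at 37 C. Intracellular ATP was measured by CellTiter-Glo luminescence, and AC50 values came from Hill-equation fits of concentration-response data; tetraoctylammonium bromide was the positive control.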

For test [16], the target named is Estrogen receptor (Homo sapiens) (UniProt P03372). In words: qHTS assay for small molecule antagonists of estrogen receptor alpha signaling (AID 588513; active = well fitted curve in the direction sought with a large enough effect in the signal ratio, with a control signal flat, not every such curve was filed as active; the % refers to the signal ratio; note: % is set by controls: 0 for no effect and ±100 for the full control effect). In outline: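 Cells were plated at 5000/well and incubated 4 h at 37 C. Compounds were added as 1:2 dilution series, duplicates. 17-beta-estradiol (0.5nM final) was added for 18 h before CCF4 detection.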
Test [17] shares this target. In words: qHTS assay for small molecule agonists of estrogen receptor alpha signaling (AID 588514; calls by dose curve;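 note: 0% = vehicle only and 100% = reference agonist; nearly all actives have a fitted effect of over 70% in size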). In a few lines: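 ER-alpha-UAS-bla GripTite HEK293 cells, 5000/well in 2% charcoal/dextran-stripped FBS medium, treated with compound titrations 18 h at 37 C. CCF4 beta-lactamase read by fluorescence after 2 h RT; normalised to 20 nM 17-beta-estradiol (100%) and DMSO (0%), Hill fit for EC50 and efficacy.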

Test [18] deals with Bile acid receptor (Homo sapiens) (UniProt Q96RI1). In words: qHTS assay for small molecule antagonists of farnesoid X receptor signaling (AID 588526; calls by dose curve; note: % is set by controls: 0 for no effect and ±100 for the full control effect). In outline:
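Concentration-response titrations were fitted to the Hill equation for half-maximal inhibition and maximal response, with data normalised to 50 uM chenodeoxycholic acid and DMSO control wells. Cells: FXR-UAS-bla HEK293T, dialyzed FBS.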

Test [19] has the same target. In words: qHTS assay for small molecule agonists of farnesoid X receptor signaling (AID 588527; calls by dose curve;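 note: series mostly up to about 77 µM; 0% = vehicle basal and 100% = reference agonist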). The conditions noted are these: HEK293T FXR-UAS-bla, beta-lactamase ratio, 16 h; stronger effect = higher value. In outline:
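Agonist-mode beta-lactamase reporter in GeneBLAzer FXR-UAS-bla HEK293T cells, titration up to 92 uM, 16 h exposure at 37 C, CCF4 fluorescence. Response scaled to DMSO (0%) and 100 uM chenodeoxycholic acid (100%), then Hill-fitted for EC50 and efficacy.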

Test [20] has as its target Glucocorticoid receptor (Homo sapiens) (UniProt P04150). In words: qHTS assay for small molecule agonists of glucocorticoid receptor signaling (AID 588532; active = well fitted curve in the direction sought with a large enough effect in the signal ratio, with a control signal flat; the % refers to the signal ratio;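 note: 100% = dexamethasone at 0.1 µM and 0% = DMSO only wells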). The conditions noted are these: HeLa MMTV-bla, beta-lactamase ratio, agonist, 18 h; stronger effect = higher value; percent of dexamethasone control, DMSO zero. In a few lines:
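Stimulation of a glucocorticoid response element-driven beta-lactamase gene was measured in HeLa cells. Responses were scaled between DMSO basal and 0.1 uM dexamethasone, then fitted for half-maximal stimulation.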

Test [21] has the same target. Put plainly: qHTS assay for small molecule antagonists of glucocorticoid receptor signaling (AID 588533; active = well fitted inhibition curve with a large enough effect in the signal ratio, with a control signal flat, not every such curve was filed as active; the % refers to the signal ratio;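 note: cells stimulated with 2 nM dexamethasone as agonist; % is set by controls: 0 for no effect and ±100 for the full control effect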). In a few lines:
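Antagonist-mode qHTS: compound titrations added to GRE-bla HeLa cells, then dexamethasone 2 nM final; 18 h, 37 C. CCF4 FRET fluorescence normalized to dexamethasone and DMSO; IC50 from Hill fit.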

Test [22] addresses Peroxisome proliferator-activated receptor delta (Homo sapiens) (UniProt Q03181). In words: qHTS assay for small molecule agonists of peroxisome proliferator-activated receptor delta signaling (AID 588534; calls by dose curve;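 note: 0% = DMSO basal wells and 100% = positive control agonist at 10 µM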). In outline:
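Cells carrying a PPAR-delta beta-lactamase reporter were treated with compounds for 18 h at 37 °C in agonist mode. CCF4 fluorescence was read after 2 h; EC50 and efficacy from Hill fits.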

A short description of test [23]: qHTS assay for small molecule antagonists of peroxisome proliferator-activated receptor delta signaling (AID 588535).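 Note: cells co-treated with a PPAR-delta agonist as stimulator during compound exposure.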 The conditions noted are these: HEK293T PPARd-UAS-bla, beta-lactamase FRET ratio, 18 h; 460 nm channel. In a few lines: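 Reporter: UAS-bla under PPAR-delta response element, HEK293T host. Medium: 2% charcoal/dextran FBS. Dosing: titration, 18 hrs, 37 C. Detection: CCF4, 2 hrs RT, 405 ex/460 and 530 em.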

Several values for one entry are separate records, joined by “and”; a condition that tells them apart may be missing. Equal entries are not always repeated. Inconclusive results are not listed. Activity calls are given as the source filed them. Unless noted, calls come from the whole dose curve; as a rule, active = well fitted cell-killing curve with a large enough effect; inconclusive = small, poorly fitted or top-dose-only effect; inactive = flat fitted curve, though single readings scatter.

Bile acid receptor (Homo sapiens), sequence (Q96RI1 whole entry, looked up): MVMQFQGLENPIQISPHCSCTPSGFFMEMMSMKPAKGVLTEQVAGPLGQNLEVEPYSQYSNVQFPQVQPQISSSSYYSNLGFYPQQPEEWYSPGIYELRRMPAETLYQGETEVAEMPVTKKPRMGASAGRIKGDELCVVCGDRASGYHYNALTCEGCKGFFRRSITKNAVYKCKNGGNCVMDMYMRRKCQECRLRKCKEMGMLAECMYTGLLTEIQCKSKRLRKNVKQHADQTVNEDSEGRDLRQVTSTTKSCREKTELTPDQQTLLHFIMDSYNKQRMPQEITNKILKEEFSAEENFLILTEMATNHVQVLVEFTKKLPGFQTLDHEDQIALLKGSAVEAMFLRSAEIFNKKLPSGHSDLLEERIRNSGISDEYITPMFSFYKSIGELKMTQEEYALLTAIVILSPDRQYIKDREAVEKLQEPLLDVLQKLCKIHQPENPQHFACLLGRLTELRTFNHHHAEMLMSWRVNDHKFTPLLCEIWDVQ
Estrogen receptor (Homo sapiens), sequence (P03372 whole entry, looked up): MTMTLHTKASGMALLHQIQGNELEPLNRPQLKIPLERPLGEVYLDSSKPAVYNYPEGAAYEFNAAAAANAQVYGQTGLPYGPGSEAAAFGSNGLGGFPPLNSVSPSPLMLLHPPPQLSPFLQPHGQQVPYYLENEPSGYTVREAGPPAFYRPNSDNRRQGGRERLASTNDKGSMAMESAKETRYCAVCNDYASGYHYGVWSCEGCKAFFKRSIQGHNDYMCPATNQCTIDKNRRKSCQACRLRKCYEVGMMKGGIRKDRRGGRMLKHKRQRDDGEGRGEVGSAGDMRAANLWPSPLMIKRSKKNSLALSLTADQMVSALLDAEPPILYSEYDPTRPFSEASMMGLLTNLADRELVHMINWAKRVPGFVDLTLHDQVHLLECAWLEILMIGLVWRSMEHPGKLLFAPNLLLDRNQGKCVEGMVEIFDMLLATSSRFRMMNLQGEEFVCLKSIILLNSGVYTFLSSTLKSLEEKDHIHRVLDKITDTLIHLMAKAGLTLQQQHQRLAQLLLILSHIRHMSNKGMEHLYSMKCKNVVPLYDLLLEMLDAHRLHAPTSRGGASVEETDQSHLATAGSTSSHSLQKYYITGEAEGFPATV
Glucocorticoid receptor (Homo sapiens), sequence (P04150 whole entry, looked up): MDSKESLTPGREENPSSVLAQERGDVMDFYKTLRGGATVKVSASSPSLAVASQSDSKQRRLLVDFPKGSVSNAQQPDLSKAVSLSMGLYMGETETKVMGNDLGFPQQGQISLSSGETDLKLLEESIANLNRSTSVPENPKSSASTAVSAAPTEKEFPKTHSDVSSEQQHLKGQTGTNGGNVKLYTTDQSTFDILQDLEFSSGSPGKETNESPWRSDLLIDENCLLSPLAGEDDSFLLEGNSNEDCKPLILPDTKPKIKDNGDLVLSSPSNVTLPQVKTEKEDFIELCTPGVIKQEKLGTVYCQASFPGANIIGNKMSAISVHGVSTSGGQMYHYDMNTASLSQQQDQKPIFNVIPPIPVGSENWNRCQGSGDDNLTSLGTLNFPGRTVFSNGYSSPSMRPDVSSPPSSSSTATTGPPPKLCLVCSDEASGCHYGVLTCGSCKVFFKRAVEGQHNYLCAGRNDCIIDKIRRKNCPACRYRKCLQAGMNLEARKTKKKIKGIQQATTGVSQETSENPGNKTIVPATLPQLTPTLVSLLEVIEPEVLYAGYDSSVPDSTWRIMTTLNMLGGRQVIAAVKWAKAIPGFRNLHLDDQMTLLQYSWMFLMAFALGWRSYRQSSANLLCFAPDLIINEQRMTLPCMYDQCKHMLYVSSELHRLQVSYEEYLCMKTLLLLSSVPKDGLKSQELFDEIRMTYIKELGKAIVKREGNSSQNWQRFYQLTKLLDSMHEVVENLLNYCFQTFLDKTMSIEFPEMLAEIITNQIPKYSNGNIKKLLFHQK
Peroxisome proliferator-activated receptor delta (Homo sapiens), sequence (Q03181 whole entry, looked up): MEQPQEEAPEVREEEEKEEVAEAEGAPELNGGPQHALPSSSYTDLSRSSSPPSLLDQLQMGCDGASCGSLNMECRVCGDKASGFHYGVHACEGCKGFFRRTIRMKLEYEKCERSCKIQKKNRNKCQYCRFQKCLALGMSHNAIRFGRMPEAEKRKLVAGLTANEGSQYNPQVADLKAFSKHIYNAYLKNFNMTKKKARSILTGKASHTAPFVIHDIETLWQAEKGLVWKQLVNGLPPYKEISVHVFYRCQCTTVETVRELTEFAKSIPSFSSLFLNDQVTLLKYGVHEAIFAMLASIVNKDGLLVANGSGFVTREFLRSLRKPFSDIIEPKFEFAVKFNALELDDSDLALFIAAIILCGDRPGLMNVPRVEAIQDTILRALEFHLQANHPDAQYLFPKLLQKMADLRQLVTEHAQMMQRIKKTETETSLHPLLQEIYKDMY

On to `CCC[CH2][Sn]([Cl])([Cl])[Cl]`, for which the Potency entry in test [1], in [2], in [3], in test [4], in test [5] and in [6] was “inactive” in each case. Moreover, the Potency result in test [7], in test [8], in [9], in test [10], in [11] and in test [12] was “inactive” throughout. Further, the Potency result in [13], in test [14], in test [15], in [16], in test [17] and in test [21] was “inactive” in each case. The result in test [18] and in test [22] was inactive. For the same molecule, the activation in [19] is -3.23% (inactive) and -2.97% (inactive); in [20], -4.16% (inactive) and -3.24% (inactive). For the same molecule, the max response in test [23] is 31.1% and 8.78%.
